Source: PubChem BioAssay (The Scripps Research Institute Molecular Screening Center)
Hits are enriched below; roughly 2.8% of the tested compounds scored in any of these assays.
MsrA inh: bovine MsrA inhibition; 0.75% of 360,000 active; purified bovine MsrA, absorbance read-out; inhibition, % at 15.5 µM; AID 651718; in the data active = inhibition above about 4.5%;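 also: 0% = vehicle wells with enzyme and 100% = reference inhibitor wells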
bovine MsrA act: activators of bovine methionine sulfoxide reductase A. purified bovine MsrA, absorbance read-out. activation, % at 10.6 µM. 0.3% of 360,000 active. AID 602163; in the data active = activation above about 7.5%;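 also: 0% = vehicle and 100% = reference activator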
rCAG RNA binder: binds r(CAG) RNA repeats | r(CAG) RNA repeat, TO-PRO-1 dye displacement fluorescence | inhibition, % at 3 µM | 1.3% of 370,000 active;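 active = inhibition above the plate cutoff, the mean of all test compounds on that plate plus 3 SD, cut at about 35% in these data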;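 also: 0% = DMSO alone and 100% = 100 µM mitoxantrone as full dye displacement; higher means more dye released from RNA so lower well fluorescence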
HGIII-sPLA2 inh: Blocks human group III sPLA2 activity. QFRET BODIPY PC-A2 liposome hydrolysis, fluorescence. inhibition, % at 12.2 µM. 0.56% of 370,000 active;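 active = inhibition above mean plus 3 SD of compounds lying within the high and low control bounds, cut at about 19% in these data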;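 also: 0% = median of test compound wells and 100% = no enzyme DMSO wells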
Target sequence (Q9NZ20 whole entry, looked up): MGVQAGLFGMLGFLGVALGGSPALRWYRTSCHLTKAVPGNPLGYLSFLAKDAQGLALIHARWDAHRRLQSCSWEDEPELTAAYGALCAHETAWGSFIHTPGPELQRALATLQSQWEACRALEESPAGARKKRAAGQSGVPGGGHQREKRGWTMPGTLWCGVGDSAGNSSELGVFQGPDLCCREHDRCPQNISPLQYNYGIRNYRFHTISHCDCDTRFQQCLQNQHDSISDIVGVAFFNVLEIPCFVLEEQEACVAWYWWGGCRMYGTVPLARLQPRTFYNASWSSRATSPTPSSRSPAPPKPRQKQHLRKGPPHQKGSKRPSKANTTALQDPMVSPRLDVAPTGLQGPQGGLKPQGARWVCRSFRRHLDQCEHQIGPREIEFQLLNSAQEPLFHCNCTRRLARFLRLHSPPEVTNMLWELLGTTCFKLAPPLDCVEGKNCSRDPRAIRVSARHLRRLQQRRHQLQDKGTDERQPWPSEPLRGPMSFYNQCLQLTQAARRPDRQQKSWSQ
sPLA2 confirm: human GIII-sPLA2 inhibition, confirmation. shares compounds with HGIII-sPLA2 inh. recombinant hGIII-sPLA2, BODIPY PC-A2 QFRET fluorescence. inhibition, % at 12.2 µM. 34% of 2,000 active. AID 743280;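 active = mean inhibition across triplicates above the hit cutoff set in the earlier primary screen, cut at about 19% in these data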;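 also: 0% = enzyme with DMSO and 100% = DMSO wells lacking enzyme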
BODIPY interf: counter-screen for HGIII-sPLA2 inhibitors: 535nm fluorescence interference; shares compounds with HGIII-sPLA2 inh; BODIPY FL product fluorescence interference, QFRET; inhibition, % at 12.2 µM; 8.5% of 2,000 active;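 active = average inhibition above the solvent-only control mean plus 3 SD, cut at about 6% in these data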;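 also: 0% = DMSO with substrate plus product and 100% = DMSO with substrate alone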
BODIPY interf DR: counter-screen for HGIII-sPLA2 inhibitors: 535nm fluorescence interference, dose response; shares compounds with HGIII-sPLA2 inh; AID 743455; 240 tested, under 10 active; BODIPY FL product fluorescence interference, cell-free; IC50, µM;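 active = IC50 at or below 10 µM; inactive = IC50 above 10 µM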
The depositor's hits bear a star; . = not tested or not shown.

SMILES	MsrA inh	bovine MsrA act	rCAG RNA binder	HGIII-sPLA2 inh	sPLA2 confirm	BODIPY interf	others
C/C(=N\NC(=S)NC1CCCCC1)c1ccc(C#N)cc1	0.9	-3.4	-2.0	26.4*	15.9	-0.8
Cc1ccc(NS(=O)(=O)c2cccc(C(=O)NCC(c3ccco3)N3CCCC3)c2)cc1 (stereo not drawn)	0.0	-8.7	5.7	-19.6	.	.
CCN(CC)c1ccc(C(NC(=O)C(C)C)c2ccc3cccnc3c2O)cc1 (stereo not drawn)	1.0	-1.6	9.0	36.1*	22.6*	-2.0
CC(C)(C)C1CCN2CCC[C@](c3ccccc3)(C1)C2OCCCO (stereo partly drawn)	0.6	-2.0	-1.4	-1.8	.	.
COc1ccc(C(=O)NNC(=S)NC(=O)C(C)(C)C)cc1	0.2	-2.8	2.1	22.8*	19.4*	-9.5
O=C(NCc1ccc(F)cc1Cl)C1CCN(S(=O)(=O)N2CCCCC2)CC1	0.3	-5.8	-2.1	4.7	.	.
Cc1c(-c2csc(N)n2)c2ccccc2n1C	1.1	-2.0	9.0	20.2*	12.2	4.1
CC1(C(=O)NS(=O)(=O)c2cccc(Cl)c2)CCN1C(=O)Cc1ccccc1 (stereo not drawn)	0.8	7.0	7.6	2.5	.	.
O=C(c1cccc(S(=O)(=O)N2CCOCC2)c1)N1CCN(S(=O)(=O)c2cccs2)CC1	-0.2	-0.8	-1.3	-5.2	.	.
Cc1ccccc1C(=O)NC(=S)Nc1ccccc1N1CCCC1	0.6	-3.3	3.0	20.1*	27.1*	-6.6
Cc1cccc(NC(=O)CN2C(=O)/C(=C3\SC(=S)N(CC4CCCO4)C3=O)c3ccccc32)c1 (stereo not drawn)	.	-4.1	.	.	.	.
COc1ccc(Cl)c2c1[nH]c1nc(SCc3ccccn3)nnc12	0.9	-2.0	23.4	-12.2	.	.
COc1ccc2nc(NC(=O)CNS(=O)(=O)c3cccs3)sc2c1	-0.6	-5.4	8.8	-12.6	.	.
CCCCCCn1cnc2c(c1=O)c1nc3ccccc3nc1n2/N=C/c1ccco1	-0.7	-2.2	7.0	0.7	.	.
CCN(CC)C(=O)[C@H]1C[C@H](CC(=O)NCCN2CCOCC2)C(=O)N2CCc3c([nH]c4cc(-c5ccco5)ccc34)[C@]12C	-0.9	-0.5	10.3	-1.1	.	.
Nc1ccc2c(c1)C(=O)c1cc(N)c(Cl)cc1-2	0.7	-2.0	5.1	29.1*	30.9*	8.2*
Cc1cccc(N2CCN(C(=S)Nc3ccc4nc5n(c(=O)c4c3)CCCCC5)CC2)c1C	0.2	-13.0	1.6	-2.6	.	.
CCS(=O)(=O)Nc1ccc2c(c1)C(=O)N(C)[C@@H]1CC[C@H](CC(=O)N[C@@H]3CCN(Cc4ccccc4)C3)O[C@H]1CO2	.	.	8.7	20.0*	-0.7	-11.7
O=C(O)CC1NCCc2ccccc21 (stereo not drawn)	-1.4	1.6	0.5	-8.0	.	.
O=C(Nc1ccc(Cl)cn1)c1ccccc1[N+](=O)[O-]	0.3	-3.9	0.6	2.0	.	.
COc1ccc([N+](=O)[O-])cc1NC(=O)Cc1ccc(Cl)cc1	1.9	-6.2	2.0	0.6	.	.
CCOC(=O)c1c(N)n[nH]c1-c1ccccc1	1.3	-9.0	-0.2	-2.7	.	.
CCOC(=O)C(=O)NNc1ccc(F)cc1	0.0	-10.8	-1.1	21.2*	-2.4	-3.6
COc1cccc(N2CC(=O)Nc3c(oc4nc(-c5ccccc5)cc(C)c34)C2=O)c1	-0.1	-1.2	2.9	19.7*	-2.8	-12.7
S=c1[nH]nc(-c2cc(-c3ccccc3)n[nH]2)n1/N=C/C=C/c1ccccc1	-0.2	0.2	24.9	15.0	.	.
SMILES	MsrA inh	bovine MsrA act	rCAG RNA binder	HGIII-sPLA2 inh	sPLA2 confirm	BODIPY interf	others
CCOc1ccc(/C=N/Nc2cc(=O)n(C)c(=O)n2C)cc1	2.6	0.4	4.0	19.3*	11.0	-1.1
CCCCCC/C(=N/O)c1ccccn1	1.2	-1.9	-4.3	21.7*	12.0	-6.3
CCCN1C[C@@H](C)[C@@H](OC)CN(C)C(=O)c2ccc(NC(=O)c3cccc(F)c3)cc2OC[C@H]1C	0.6	.	1.9	20.0*	4.4	-11.2
COc1cc(C(=O)NCCNC(=O)c2cc(OC)c(C)c(OC)c2)cc(OC)c1C	0.3	-3.4	9.6	8.2	.	.
C=CCNC(=O)CNS(=O)(=O)c1ccc(F)cc1	0.3	-2.1	-2.6	20.2*	-0.2	-4.2
CCCCn1c(-c2nn(C)c(C)c2Cl)n[nH]c1=S	0.4	4.6	2.2	19.8*	24.0*	-3.7
COc1ccc(-c2ccc(NC(=O)c3ccc(Br)o3)cc2)nn1	0.9	-1.6	-1.4	-2.1	.	.
Nc1ccc2c3c(ccc([N+](=O)[O-])c13)CC2	0.8	-3.5	4.2	23.0*	33.9*	6.6*
COc1ccc(CCNC(=O)[C@@H](NC(N)=O)C(C)C)cc1	0.8	-3.0	-1.6	3.9	.	.
Cc1sc2nc(SCC(=O)NCc3ccco3)[nH]c(=O)c2c1C	2.0	-1.2	6.9	-4.1	.	.
Cc1ccc(NC(=S)NC2CCCC2)c(C)c1	0.3	0.1	-4.2	19.3*	16.8	-1.9
O=C1CCC([N+](=O)[O-])C(c2ccc(-c3ccccc3)cc2)N1 (stereo not drawn)	0.0	-6.4	-2.7	-2.4	.	.
COc1ccc(NC(=S)NNC(=O)C2CC2c2ccc(C)cc2)cc1 (stereo not drawn)	0.0	-2.8	3.4	21.4*	21.9*	-1.5
COc1cc(C(=O)NNC(=S)NC(=O)c2ccccc2C)cc(OC)c1OC	1.6	-2.3	5.9	26.1*	25.0*	-13.1
Fc1cccc(CCN2CCN=C2Nc2ccccc2)c1	-1.0	-5.3	-1.4	5.2	.	.
COc1ccc(/C=N/N=C2/NC(=O)C(CC(=O)O)S2)cc1OS(=O)(=O)c1ccccc1 (stereo not drawn)	4.0	-4.5	15.9	-2.4	.	.
COc1cc([N+](=O)[O-])ccc1NC(=O)CCCOc1ccccc1	0.5	-3.3	0.4	-6.0	.	.
Cc1c(Cl)c(-c2n[nH]c(=S)n2CC(C)C)nn1C	0.4	2.6	-0.6	13.2	.	.
CCOC1(C)OCC(=O)[C@]2(CCC3C4CCC5=CC(=O)C=CC5(C)C4C(=O)CC32C)O1 (stereo partly drawn)	0.6	-2.5	-8.2	19.4*	0.2	-15.3
COc1ccc(C(C)NC(=O)c2ccccc2)cc1 (stereo not drawn)	.	-0.4	.	.	.	.
OC[C@@H]1CN(Cc2ccncc2)C[C@H](n2cnc3c(NC4CCCC4)ncnc32)O1	0.8	-8.0	0.5	21.2*	-0.4	-9.8
CC(C)(C)c1csc(NNC(=O)c2ccc(Cl)cc2)n1	-0.9	3.2	1.8	33.9*	44.5*	4.3	BODIPY interf DR=>122
COc1ccc(CC(=O)NNC(=O)c2cnccn2)cc1	0.2	-7.4	3.4	19.6*	7.5	-6.7
N#C/C(=N\Nc1ccccc1)C(N)=S	0.6	-10.7	1.2	19.4*	33.4*	-3.3
COc1ccc(OC)c2[nH]c(C(=O)N/N=C/c3ccccc3O)cc12	3.5	-1.5	18.8	-0.5	.	.
O=c1[nH]n(Cc2ccccc2)c2ccccc12	1.0	-4.6	-1.0	20.3*	6.5	-2.5
C(=N\N(c1ccccc1)c1ccccc1)/c1ccc2c(c1)OCO2	0.9	-1.6	2.1	7.2	.	.
